In PubChem BioAssay AID2590 (National Center for Advancing Translational Sciences (NCATS), 2010):
Several values for one entry are separate records, joined by “and”; a condition that tells them apart may be missing. Equal values may be shown once. Results filed as inconclusive are left out. Activity calls are given as the source filed them. Calls come from the whole dose curve; as a rule, active = well fitted curve in the direction sought with a large enough effect; inconclusive = small, poorly fitted or top-dose-only effect, or another doubt; inactive = no such curve, though single readings can be large or run the other way.

Biological target: Lysosomal acid glucosylceramidase (Homo sapiens) (UniProt P04062)
Test: qHTS Assay for Inhibitors and Activators of N370S glucocerebrosidase as a Potential Chaperone Treatment of Gaucher Disease: Primary Screen Confirmation;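 for Potency: enzyme source is Gaucher patient spleen homogenate not purified recombinant protein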;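 for activity change, negative = inhibition: 0% = enzyme with DMSO and -100% = no enzyme basal signal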
Settings: N370S glucocerebrosidase enzyme activity, fluorogenic substrate; series mostly up to 54 µM; activity change, negative = inhibition: at the top concentration
In short: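 Patient-spleen homogenate carrying N370S GC (27 ug) in pH 5.0 citrate buffer with 0.01% Tween-20, 1 mM 4-methylumbelliferyl-beta-glucoside, 40 min at 37C; fluorescence 365/440 nm after NaOH/glycine stop; AC50 from Hill fits.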
Potency is the fitted concentration of half-maximal effect.

Sequence of Lysosomal acid glucosylceramidase (Homo sapiens) (P04062 whole entry N409S): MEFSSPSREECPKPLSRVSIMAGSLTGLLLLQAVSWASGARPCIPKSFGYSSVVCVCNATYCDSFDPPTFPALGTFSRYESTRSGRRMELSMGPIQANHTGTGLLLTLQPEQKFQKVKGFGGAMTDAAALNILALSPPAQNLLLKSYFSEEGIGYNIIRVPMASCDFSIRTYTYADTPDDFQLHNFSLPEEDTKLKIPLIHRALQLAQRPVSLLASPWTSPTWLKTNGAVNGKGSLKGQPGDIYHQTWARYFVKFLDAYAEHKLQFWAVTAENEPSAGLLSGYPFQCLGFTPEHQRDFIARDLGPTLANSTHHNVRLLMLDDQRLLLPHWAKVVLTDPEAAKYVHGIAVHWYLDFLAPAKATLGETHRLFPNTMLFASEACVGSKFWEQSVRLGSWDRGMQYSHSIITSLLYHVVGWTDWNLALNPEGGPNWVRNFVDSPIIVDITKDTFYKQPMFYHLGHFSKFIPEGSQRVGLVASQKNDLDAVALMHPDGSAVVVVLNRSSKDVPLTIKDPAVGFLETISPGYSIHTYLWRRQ

**Q.** How did the Potency turn out when O=S(=O)(c1cccc(F)c1)N1CCN(c2nc(-c3cccs3)nc3ccccc23)CC1 was run?
**A.** The Potency was 1.01 µM (active).

**Q.** For CCOC(=O)c1ccc(S(=O)(=O)N2CCN(c3nc(-c4ccccc4)nc4ccccc34)CC2)cc1, which Potency is on record?
**A.** Its Potency is 5.17 µM (active).

**Q.** For CCOc1ccccc1NC(=O)CN(c1ccc(C)cc1)S(=O)(=O)c1c(C)noc1C, which “activity change, negative = inhibition” value is on record?
**A.** The value was 20.7% (inactive).

**Q.** Which “activity change, negative = inhibition” value does the source give for Cc1cc(Cl)nc(NC(=O)Nc2cccc(Cl)c2)n1 here?
**A.** Its value is 20.8% (inactive).

**Q.** With CC(C)(C)C(=O)OCCNc1nc(-c2ccccc2)nc2ccccc12 as the compound, how does the Potency read?
**A.** Its Potency is 1.42 µM (active).

**Q.** CCC(=O)OCCNc1nc(-c2ccccc2)nc2ccccc12 was tested. Which Potency did it give?
**A.** The Potency was 16 µM (active).

**Q.** For Cc1cc2[nH]c(=O)c(=O)[nH]c2cc1S(=O)(=O)N1CCN(c2cccc(C)c2C)CC1, which Potency is on record?
**A.** The Potency was 4.11 µM (active).

**Q.** Which “activity change, negative = inhibition” value does the source give for Cc1nc2nc(-c3ccc(F)cc3)cn2nc1C here?
**A.** The value was 10.6% (inactive).

**Q.** Which Potency does the source give for O=S(=O)(c1ccccc1F)N1CCN(c2nc(-c3cccs3)nc3ccccc23)CC1 here?
**A.** Its Potency is 1.63 µM (active).

**Q.** With Cc1ccc(S(=O)(=O)N2CCN(c3nc(-c4ccc(CN5CCNCC5)s4)nc4ccccc34)CC2)cc1 as the compound, how does the Potency read?
**A.** The Potency was 12.7 µM (active).

**Q.** Which Potency does the source give for O=S(=O)(c1ccc2ncsc2c1)N1CCN(c2nc(-c3cccs3)nc3ccccc23)CC1 here?
**A.** Its Potency is 0.366 µM (active).

**Q.** Which Potency does the source give for S=C(NCCCc1cnc[nH]1)NCCCN(Cc1ccc(Cl)cc1)c1ncc(Br)cn1 here?
**A.** Its Potency is 1.79 µM (active).

**Q.** With O=S(=O)(c1ccc(Cl)cc1)N1CCN(c2nc(-c3cccs3)nc3ccccc23)CC1 as the compound, how does the Potency read?
**A.** The Potency was 1.46 µM (active) and 1.13 µM (active) and 1.63 µM (active).

**Q.** With O=S(=O)(c1ccccc1C(F)(F)F)N1CCN(c2nc(-c3cccs3)nc3ccccc23)CC1 as the compound, how does the Potency read?
**A.** The Potency was 0.41 µM (active).

**Q.** How did the “activity change, negative = inhibition” value turn out when CC(=O)Nc1ccc(NC(=O)COc2ccccc2C(=O)Nc2cccc(Cl)c2Cl)cc1 was run?
**A.** Its value is -7.21% (inactive).

**Q.** For O=C(Nc1ccccc1)Nc1ccccc1, which Potency is on record?
**A.** The Potency was “inactive”.

**Q.** With O=C(c1ccccc1)N1CCN(c2nc(-c3cccs3)nc3ccccc23)CC1 as the compound, how does the Potency read?
**A.** The Potency was 1.42 µM (active).

**Q.** Which Potency does the source give for O=C(NCCCc1cnc[nH]1)NCCCN(Cc1ccc(Cl)c(Cl)c1)c1ccc(Br)cn1 here?
**A.** Its Potency is 1.03 µM (active).

**Q.** Which Potency does the source give for Cc1ccc(S(=O)(=O)N2CCN(c3nc(C(N)=O)nc4ccccc34)CC2)cc1 here?
**A.** Its Potency is 13 µM (active).

**Q.** For Cc1csc(NC(=O)CN2C(=O)c3ccccc3S2(=O)=O)n1, which “activity change, negative = inhibition” value is on record?
**A.** The value was -18.1% (inactive).

**Q.** For CC(C)OCCCNc1nc(-c2ccccc2)nc2ccccc12, which Potency is on record?
**A.** The Potency was 4.01 µM (active).

**Q.** Cc1cc(C)cc(N(CC(=O)NC2CCC(C)CC2)S(=O)(=O)c2c(C)[nH]c(=O)[nH]c2=O)c1 (centres undefined) was tested. Which Potency did it give?
**A.** The Potency was 2.51 µM (active).

**Q.** With O=S(=O)(c1ccccc1)N1CCN(c2nc(-c3cccs3)nc3ccccc23)CC1 as the compound, how does the Potency read?
**A.** The Potency was 1.46 µM (active) and 919 nM (active).

**Q.** Which Potency does the source give for CCc1ccc(NC(=O)CN(c2ccc(OC)cc2)S(=O)(=O)c2c(C)[nH]c(=O)[nH]c2=O)cc1 here?
**A.** The Potency was 6.51 µM (active).

**Q.** How did the “activity change, negative = inhibition” value turn out when CCCCNC(=O)c1cc2c(=O)n3cccc(C)c3nc2s1 was run?
**A.** The value was 23.8% (inactive).

**Q.** How did the Potency turn out when Cc1ccc(S(=O)(=O)N2CCCN(c3nc(-c4cccs4)nc4ccccc34)CC2)cc1 was run?
**A.** The Potency was 5.66 µM (active).

**Q.** For Cc1ccc(S(=O)(=O)N2CCN(c3nc(-c4cccs4)nc4ncccc34)CC2)cc1, which Potency is on record?
**A.** The Potency was 2.25 µM (active).

**Q.** With O=C(/C=C/c1ccc(O)cc1)c1ccc(O)cc1O as the compound, how does the Potency read?
**A.** The Potency was 11.2 µM (active).

**Q.** For CCN1CCN(C(=O)CCN(CC(C)C)c2nc(-c3cccs3)nc3ccccc23)CC1, which Potency is on record?
**A.** Its Potency is 20.2 µM (active).
